# MITF inh: human MITF inhibition, primary screen. O75030. inhibition, % at 2.6 µM. hit rate 0.91% among 650,000. AlphaScreen MITF homodimerization, bead proximity signal; in the data active = inhibition above about 50%;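 also: 0% = vehicle wells with protein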
# Target sequence (O75030 whole entry, looked up): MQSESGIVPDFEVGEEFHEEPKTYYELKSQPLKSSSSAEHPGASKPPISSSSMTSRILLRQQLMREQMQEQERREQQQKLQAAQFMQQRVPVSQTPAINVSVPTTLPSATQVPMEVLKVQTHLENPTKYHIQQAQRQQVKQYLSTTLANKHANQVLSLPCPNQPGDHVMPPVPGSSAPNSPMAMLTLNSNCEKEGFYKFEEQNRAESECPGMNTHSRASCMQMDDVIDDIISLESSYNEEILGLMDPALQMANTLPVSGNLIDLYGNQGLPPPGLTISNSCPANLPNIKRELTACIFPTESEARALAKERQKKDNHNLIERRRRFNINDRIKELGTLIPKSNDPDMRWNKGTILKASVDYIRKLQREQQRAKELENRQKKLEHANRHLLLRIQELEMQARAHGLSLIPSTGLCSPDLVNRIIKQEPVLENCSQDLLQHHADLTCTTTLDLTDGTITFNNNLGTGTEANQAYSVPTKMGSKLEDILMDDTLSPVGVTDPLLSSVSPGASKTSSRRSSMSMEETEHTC
# TEAD-YAP block: TEAD-YAP interaction inhibition | inhibition, % at 9.12 µM | HEK-TIYL cells, TEAD-Gal4/YAP UAS-luciferase luminescence | AID 1259422 | hit rate 1.4% among 640,000; in the data active = inhibition above about 32%;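 also: 0% = median of test compound wells and 100% = reference inhibitor wells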
# GPR151 ag: human GPR151 activation. activation, % at 11.2 µM. PathHunter beta-arrestin GPR151 cells, luminescence. hit rate 1% among 650,000. Q8TDV0; in the data active = activation above about 4.9%;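 also: 0% = median of compound wells and 100% = cells with positive control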
# FBW7 act: human FBW7 E3 ligase activation, primary screen | AID 1259310 | AlphaScreen FBW7–phospho-cyclin E peptide binding, activator screen | normalized activity (activation), % at 26.1 µM | Q969H0 | hit rate 0.13% among 650,000; in the data active = normalized activity above about 1.9%;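 also: purified mutant Fbw7 with reduced substrate affinity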
# * = called active by the depositor; . = not tested or not shown. Sampled rows, rich in hits. Any-hit rate of the full collection: about 3.5%.
SMILES,MITF inh,TEAD-YAP block,GPR151 ag,FBW7 act
COc1ccc(NC(=S)NCC(O)c2ccccc2)c(OC)c1 (centres undefined),3,12,0,0
CCn1c(=NC(=O)c2ccco2)sc2cccc(F)c21,5,-36,1,0
COc1ccc(CN2CCN(C(=O)c3ccccc3)CC2)cc1,38,1,-1,0
COc1cc(C2C=C(c3ccc(C)cc3)Nc3ncnn32)cc(OC)c1OC (centres undefined),8,62*,-2,0
CNC(=O)c1ccccc1Nc1cc(Nc2ccc(N3CCOCC3)cc2OC)ncc1C,13,44*,-1,0
Cc1ccc2sc(NC(=O)c3ccccc3S(C)(=O)=O)nc2c1C,16,14,-1,0
CC1CCCN(c2ncnc3c2cnn3-c2ccccc2)C1 (centres undefined),-8,84*,-1,0
Cc1cc(=O)[nH]c(N/N=C/c2ccc(O)c(O)c2O)n1,100*,-9,2,-1
O=C(NCc1nc2ccccc2[nH]1)c1cc(N2CCc3ccccc3C2)nc2ccccc12,8,-11,1,1
Cc1ccc(NC(=O)N2CCCc3ccccc32)cc1,-4,-17,0,0
CCOC(=O)CC(=O)CSc1nc(C)c2cc(C)c(C)cc2n1,-9,-17,0,0
CCC(C)NS(=O)(=O)c1ccc(Cc2ccc(S(=O)(=O)NC(C)CC)cc2)cc1 (centres undefined),6,34*,1,0
O=C(CNCc1cccnc1)Nc1ccccc1,40,0,0,0
COC(=O)[C@H](COC(C)(C)C)NC(=O)OC1C(=O)c2cc(OC)ccc2O[C@H]1c1cccc(OC)c1 (some centres undefined),8,.,1,0
COCCn1c(C)cc(C(=O)COC(=O)c2cccc(Oc3ccccc3)c2)c1C,0,-13,-1,0
CCCN1CCN(c2cc(Nc3cccc(OC)c3)c3c4c(onc24)-c2ccccc2C3=O)CC1,61*,6,2,0
COc1ccc(N2C(=O)NC(=O)/C(=C\c3cc(OC)c(O)c(OC)c3)C2=O)cc1,3,7,0,2.1*
O=C1NC(=O)N(c2ccc(F)cc2)C(=O)/C1=C/c1ccco1,73*,-1,1,0
O=C(NCC1CCCO1)c1ccc2c(=O)n(CC3CCCO3)c(SCC(=O)N3CCN(c4ccccc4)CC3)nc2c1 (centres undefined),9,32*,0,0
O=C(c1ccco1)N1CCN(Cc2ccc(Br)cc2)CC1,-2,-2,2,0
N#CCSc1nc2cc(C(=O)N3CCCC3)ccc2c(=O)n1-c1ccccc1,12,-7,0,0
CC(=O)c1ccc(N2CCN(C(=O)c3ccc4c(c3)OCO4)CC2)cc1,-11,-8,0,0
c1ccc(COC2CCCN(c3nncc(-c4ccc5c(c4)OCO5)n3)C2)cc1 (centres undefined),14,12,-1,0
c1ccc(-n2cnc3c(NCCN4CCOCC4)nc(Nc4ccc(N5CCOCC5)cc4)nc32)cc1,18,59*,4,0
CC(C)N(C)Cc1nnnn1CC(=O)NCCC1=CC[C@H]2C[C@@H]1C2(C)C,-6,1,0,0
SMILES,MITF inh,TEAD-YAP block,GPR151 ag,FBW7 act
CC(C)C[C@@H]1NC(=O)[C@H]2CN(Cc3ccccc3)CCN2C1=O,-9,-8,1,0
COc1cccc(C(=O)/C=C/Nc2ccc(F)cc2F)c1,9,71*,-4,0
CCOC(=O)c1[nH]c(/C=N/NC(=O)c2ccncc2)c(C(=O)OCC)c1C,-15,60*,0,0
CCCCN(C)c1ncnc2scc(-c3ccccc3)c12,16,-2,1,0
Cc1ccc(/C=C(/C#N)c2ccc3c(c2)OCO3)cc1[N+](=O)[O-],5,-2,-1,0
O=C(CCc1ccccc1)Nc1ccc(Oc2ccc3c(c2)C(=O)NC3=O)cc1,-3,52*,0,0
COC(=O)C1=CN(Cc2ccc(OC)cc2)C=C(C(=O)OC)C1c1ccccc1F,1,5,-2,1.9*
CC1CCN(Cc2cc(Br)c3cccnc3c2O)CC1,69*,47*,0,-1
COc1ccc(S(=O)(=O)n2nc(OC(=O)c3ccc(C)c(C)c3)cc2N)cc1,4,-20,-1,0
Cc1cc(NC(=O)CN2CC(C)OC(C)C2)nc2c1c(=O)oc1ccccc12 (centres undefined),2,-8,-1,0
Cc1nc(N2CCCc3ccccc32)c2cc(C)sc2n1,-13,46*,0,0
COc1cc(/C=C(/C#N)C(=O)Nc2ccc(O)cc2)cc(I)c1O,-7,50*,0,0
Cc1ccc(N=C(NN)c2ccc3ccccc3n2)cc1,37,92*,-1,0
CCOC(=O)C1CCN(c2c(NCc3ccc(F)cc3)c(=O)c2=O)CC1,12,64*,-2,0
CCCCCCN1C2=NCCCN2c2ccccc21,8,36*,-1,1
Cc1ncoc1C(=O)NC1CCCc2c1cnn2-c1ccc(F)cc1F (centres undefined),6,45*,0,0
NC(=O)c1ccccc1Nc1cc(NC(=O)Cc2ccc(F)c(F)c2)ncc1Cl,10,83*,-1,0
O=C(O)c1ccc(NC(=O)c2ccc(Cl)cc2Cl)cc1,-19,45*,2,0
COc1ccc(-[n+]2nc3nonc3[n-]2)cc1,-13,13,-1,0
COc1ccc(/C=N/NC(=O)COc2cc(C)ccc2C(C)C)cc1O,1,63*,1,0
CCc1cccc(C)c1NC(=O)CN1C(=O)NC(Cc2c[nH]c3ccccc23)C1=O (centres undefined),8,-2,0,0
CCOCCOC(=O)c1[nH]c2c(c1C)C(=O)CC(c1ccccc1)C2 (centres undefined),9,49*,0,0
CCOC(=O)N1CCN(C(c2ccccn2)c2cc(Cl)c3cccnc3c2O)CC1 (centres undefined),53*,-5,-2,0
CCC(=O)NC(c1ccc(Cl)cc1)c1ccc2cccnc2c1O (centres undefined),32,95*,0,-1
Cc1cc(NC(=O)CSc2nc3ccccc3c(=O)[nH]2)no1,2,55*,1,0
SMILES,MITF inh,TEAD-YAP block,GPR151 ag,FBW7 act
O=C(CN1C(=O)COc2ccccc21)N(Cc1cccnc1)Cc1cccc(F)c1,-5,6,0,0
COc1ccc(-c2csc(NC(=O)c3cc(Cl)ccc3[N+](=O)[O-])n2)cc1C,19,53*,0,0
CCOc1ccccc1C(=O)Nc1nnc(CCc2ccccc2)s1,-5,34*,-2,0
COc1cc(/C=C(\C#N)c2nc(-c3ccc4c(c3)OCO4)cs2)cc([N+](=O)[O-])c1O,-1,8,-1,0
O=C(Nc1ccccc1)Nc1cnn(-c2cccc(-c3n[nH]c(-c4ccncc4)n3)c2)c1,36,2,1,1
COc1ccccc1NC(=O)CCCc1nc(-c2ccc(C)cc2)no1,5,10,0,0
